For 13 molecules, AC50 and outcome results are on record in PubChem BioAssay (EPA / NIEHS).

Where a structure was tested more than once in an assay, its records may differ in their call. Calls of active or inactive are those of the source. The calls were made as follows: active = hit-call score of the fitted dose curve at least 0.9, where 1 is the maximum; inactive = score below 0.9.

One may read the AC50 as the concentration at which the activity in the assay is half-maximal.

The nature of assay [1]: ATG_GLI_CIS: Attagene CIS-FACTORIAL HepG2 Assay for human Zinc Finger Protein GLI1 (AID 2282945). Conditions: HepG2, Attagene cis-factorial reporter mRNA, GLI element; actives raise or lower the signal. The method, boiled down:
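Bidirectional curve fits relative to DMSO, using reporter mRNA levels from RT-PCR plus capillary electrophoresis. Cells were HepG2 transiently carrying cis-regulated reporter constructs, harvested 24 h after dosing.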

Assay [2] addresses Bile acid receptor (Homo sapiens) (UniProt Q96RI1). The assay is described as follows: ATG_IR1_CIS: Attagene CIS-FACTORIAL HepG2 Assay for human Nuclear Receptor Subfamily 1 Group H Member 4 (NR1H4), IR1 submotif (AID 2282946). Conditions: IR1 reporter transcription, actives raise or lower the signal. Summed up:
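HepG2 cells transiently transfected with multiplexed cis-element reporter units read endogenous transcription factor activity. After 24 h compound exposure, reporter mRNA was quantified by RT-PCR, fluorescent labelling, HpaI digestion and capillary electrophoresis; bidirectional fitting versus DMSO baseline.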

The nature of assay [3]: ATG_GRE_CIS: Attagene CIS-FACTORIAL HepG2 Assay for human Glucocorticoid Response Elements (GRE) (AID 2282947). Conditions: HepG2 GRE cis-reporter, Attagene multiplex mRNA; actives raise or lower the signal. Summed up:
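Multiplexed cis-reporter mRNA induction, HepG2, 24 h post-dose. RT-PCR, FAM-labelled, HpaI-digested amplicons by CE. Bidirectional fit vs DMSO.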

A short description of assay [4]: ATG_ISRE_CIS: Attagene CIS-FACTORIAL HepG2 Assay for human Interferon Regulatory Factor 1 (IRF1) binding to an Interferon-Stimulated Response Element (ISRE) (AID 2282948). Particulars: HepG2 ISRE cis-reporter (Attagene), mRNA transcription readout; actives raise or lower the signal. The method, boiled down:
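Uses HepG2 liver cells transfected with cis-regulated reporters and measures mRNA 24 h post-dosing through RT-PCR, primer-extension labelling and capillary electrophoresis, with DMSO as negative control.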

The nature of assay [5]: ATG_M_32_CIS: Attagene CIS-FACTORIAL HepG2 Assay for M32 Transcription Factor (Internal Marker) (AID 2282949).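 Also: background control marker of the multiplexed CIS panel rather than a real target.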 Conditions: HepG2 Attagene cis-factorial M32 reporter, mRNA; actives raise or lower the signal. The method, boiled down:
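Transient MRTU transfection of HepG2; 24 h compound treatment; TriZol RNA, oligo(dT) RT, reporter PCR, 6-FAM primer extension, HpaI cut, CE. Gain/loss of signal vs DMSO.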

A short description of assay [6]: ATG_M_06_CIS: Attagene CIS-FACTORIAL HepG2 Assay for M06 Transcription Factor (Internal Marker) (AID 2282950). Conditions: HepG2 Attagene CIS-FACTORIAL M06 internal marker reporter; actives raise or lower the signal. Summed up:
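HepG2 liver cells, 24 h exposure. Reporter transcripts from transfected cis-element constructs quantified by RT-PCR/capillary electrophoresis fluorescence. Bidirectional curve fit against DMSO.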

In assay [7] the target is Hypoxia-inducible factor 1-alpha (Homo sapiens) (UniProt Q16665). The assay is described as follows: ATG_HIF1a_CIS: Attagene CIS-FACTORIAL HepG2 Assay for human Hypoxia Inducible Factor 1 (HIF1A) (AID 2282951). Conditions: HepG2 Attagene cis-factorial HIF1a reporter transcription; actives raise or lower the signal. The method, boiled down: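 After 24 h chemical exposure of reporter-transfected HepG2 cells, reporter cDNA was PCR-amplified, labelled by 6-FAM primer extension (2 min 95 C, 20 s 68 C, 10 min 72 C), HpaI-cut (2 h, 37 C) and analysed by CE.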

Assay [8] addresses Hepatocyte nuclear factor 6 (Homo sapiens) (UniProt Q9UBC0). The assay is described as follows: ATG_HNF6_CIS: Attagene CIS-FACTORIAL HepG2 Assay for human Hepatocyte Nuclear Factor 6 (HNF6) (AID 2282952). Conditions: HepG2 Attagene cis-factorial HNF6 reporter transcription; actives raise or lower the signal. Summed up: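 Endogenous transcription factor activity in human HepG2 liver cells was captured through cis-regulated reporter constructs. After 24 h treatment, reporter mRNA was measured by RT-PCR with capillary electrophoresis, and activity was fitted in both directions relative to DMSO.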

Assay [9] is described as follows: ATG_MRE_CIS: Attagene CIS-FACTORIAL HepG2 Assay for human Metal Responsive Element (MRE) (AID 2282954). Particulars: HepG2 MRE cis-reporter transcription, Attagene multiplex; actives raise or lower the signal. Summed up:
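Multiplexed cis-reporter assay in human HepG2 liver cells, 24 h incubation with test chemical. Reporter transcripts measured by RT-PCR and capillary electrophoresis; values from bidirectional curve fitting versus DMSO.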

The target in assay [10] is Heat shock factor protein 1 (Homo sapiens) (UniProt Q00613). The assay is described as follows: ATG_HSE_CIS: Attagene CIS-FACTORIAL HepG2 Assay for human Heat Shock Transcription Factor 1 (HSE) (AID 2282953). Particulars: HepG2 HSE cis-reporter, Attagene RNA transcription; actives raise or lower the signal. Summed up: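 Endogenous transcription factor activity captured via cis-promoter reporter units transfected into HepG2; treatment lasted 24 h. Fluorescence intensity of reporter fragments analysed with bidirectional curve fitting, DMSO baseline.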
Heat shock factor protein 1 (Homo sapiens), sequence (Q00613 whole entry, looked up, the tested form may be a part): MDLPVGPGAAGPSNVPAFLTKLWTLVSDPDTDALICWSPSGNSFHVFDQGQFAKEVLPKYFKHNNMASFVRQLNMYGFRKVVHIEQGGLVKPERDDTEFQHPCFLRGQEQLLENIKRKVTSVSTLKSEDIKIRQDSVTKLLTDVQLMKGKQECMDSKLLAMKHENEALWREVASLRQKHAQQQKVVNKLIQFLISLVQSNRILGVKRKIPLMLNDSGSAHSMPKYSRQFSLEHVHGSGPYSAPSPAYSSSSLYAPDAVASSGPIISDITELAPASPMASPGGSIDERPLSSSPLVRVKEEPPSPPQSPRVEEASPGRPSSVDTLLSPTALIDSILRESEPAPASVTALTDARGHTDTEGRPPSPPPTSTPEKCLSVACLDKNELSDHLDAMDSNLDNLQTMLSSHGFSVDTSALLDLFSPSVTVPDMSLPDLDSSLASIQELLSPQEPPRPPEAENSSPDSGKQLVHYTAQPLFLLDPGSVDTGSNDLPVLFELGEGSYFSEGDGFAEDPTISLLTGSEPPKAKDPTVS

Hepatocyte nuclear factor 6 (Homo sapiens), sequence (Q9UBC0 whole entry, looked up): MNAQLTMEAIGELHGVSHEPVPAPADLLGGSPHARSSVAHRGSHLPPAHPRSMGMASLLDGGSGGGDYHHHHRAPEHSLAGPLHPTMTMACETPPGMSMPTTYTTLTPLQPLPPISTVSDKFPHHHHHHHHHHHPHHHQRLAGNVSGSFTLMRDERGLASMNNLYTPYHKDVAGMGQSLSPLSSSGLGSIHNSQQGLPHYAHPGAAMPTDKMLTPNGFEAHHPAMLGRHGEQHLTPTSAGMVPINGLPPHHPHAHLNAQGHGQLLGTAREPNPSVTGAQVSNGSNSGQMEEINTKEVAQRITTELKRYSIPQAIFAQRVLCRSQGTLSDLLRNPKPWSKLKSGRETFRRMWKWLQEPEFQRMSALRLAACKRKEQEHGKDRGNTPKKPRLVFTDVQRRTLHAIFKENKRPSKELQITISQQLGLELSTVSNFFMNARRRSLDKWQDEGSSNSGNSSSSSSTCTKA
Hypoxia-inducible factor 1-alpha (Homo sapiens), sequence (Q16665 whole entry, looked up): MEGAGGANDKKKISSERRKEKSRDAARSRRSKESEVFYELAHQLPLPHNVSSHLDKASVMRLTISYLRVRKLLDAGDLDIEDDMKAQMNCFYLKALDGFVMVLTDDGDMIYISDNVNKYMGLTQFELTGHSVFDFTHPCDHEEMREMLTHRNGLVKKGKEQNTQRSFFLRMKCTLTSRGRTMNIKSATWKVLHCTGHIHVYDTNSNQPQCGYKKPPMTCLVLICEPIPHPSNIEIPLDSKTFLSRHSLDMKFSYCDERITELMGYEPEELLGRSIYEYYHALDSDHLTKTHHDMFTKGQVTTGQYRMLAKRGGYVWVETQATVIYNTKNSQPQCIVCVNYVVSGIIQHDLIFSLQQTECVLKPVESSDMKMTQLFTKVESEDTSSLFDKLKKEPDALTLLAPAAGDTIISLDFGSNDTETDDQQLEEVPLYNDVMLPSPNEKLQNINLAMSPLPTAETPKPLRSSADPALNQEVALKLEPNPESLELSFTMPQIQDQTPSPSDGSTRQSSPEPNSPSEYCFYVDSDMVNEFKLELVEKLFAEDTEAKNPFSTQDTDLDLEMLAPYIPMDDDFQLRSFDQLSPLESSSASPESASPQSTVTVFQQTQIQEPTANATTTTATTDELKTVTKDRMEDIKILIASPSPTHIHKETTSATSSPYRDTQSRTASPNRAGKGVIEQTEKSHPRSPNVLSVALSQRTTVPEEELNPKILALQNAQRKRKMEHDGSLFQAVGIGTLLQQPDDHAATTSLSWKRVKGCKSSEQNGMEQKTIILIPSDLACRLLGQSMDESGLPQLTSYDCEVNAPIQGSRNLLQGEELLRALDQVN
Bile acid receptor (Homo sapiens), sequence (Q96RI1 whole entry, looked up): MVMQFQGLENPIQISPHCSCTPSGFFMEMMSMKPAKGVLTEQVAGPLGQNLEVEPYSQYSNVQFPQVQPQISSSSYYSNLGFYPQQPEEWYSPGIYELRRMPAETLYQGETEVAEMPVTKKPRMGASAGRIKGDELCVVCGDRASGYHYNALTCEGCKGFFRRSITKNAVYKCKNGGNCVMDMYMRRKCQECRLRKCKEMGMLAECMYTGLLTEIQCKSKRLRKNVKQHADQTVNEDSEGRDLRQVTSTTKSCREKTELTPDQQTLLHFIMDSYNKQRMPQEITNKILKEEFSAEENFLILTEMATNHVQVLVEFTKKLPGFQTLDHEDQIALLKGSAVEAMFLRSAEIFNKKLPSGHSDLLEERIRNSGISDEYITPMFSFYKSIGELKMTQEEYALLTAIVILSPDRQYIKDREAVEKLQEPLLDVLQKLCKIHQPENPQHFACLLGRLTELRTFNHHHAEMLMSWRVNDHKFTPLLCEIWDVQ

As for `C=CCC1=C(C)C(OC(=O)C2C(C=C(C)C)C2(C)C)CC1=O` (stereo unspecified), the AC50 in assay [1] is 67.2 µM (active) [middle of 5 runs]; in assay [2], 54.7 µM (active); in [5], 107 µM (active); in assay [7] it was 35 µM (active) [middle of 4 runs]; in [9], 43.8 µM (active) [middle of 6 runs]. Besides, the molecule was called inactive in [1], in assay [2], in assay [3], in assay [4], in assay [5] and in assay [6]. In addition, the molecule was classed as inactive in assay [7] and in assay [8].

As for `CCOP(=S)(OCC)SCn1c(=O)oc2cc(Cl)ccc21`, the molecule was called inactive in [1], in assay [2], in [3], in assay [4], in [5] and in assay [6]. In assay [8], the result was inactive. Moreover, the AC50 in assay [7] is 28.8 µM (active); in [10], 78.7 µM (active); in assay [9], 66.2 µM (active).

For the molecule `CC1=C(C(=O)Nc2ccccc2)SCCO1`, the molecule was called inactive in [1], in assay [2], in [3], in [4], in assay [5] and in assay [6]. The call in [7], in assay [8], in assay [10] and in [9] was inactive.

Regarding `COP(=S)(OC)Oc1nc(Cl)c(Cl)cc1Cl`, the concentration at half-maximal activity (AC50) in assay [1] was 64.9 µM (active). In addition, the result in assay [2], in assay [3], in assay [4], in assay [5], in assay [6] and in assay [7] was inactive. Besides, the result in assay [8] and in [9] was inactive.

For `COC(=O)C=C(C)OP(=O)(OC)OC`, the molecule was classed as inactive in [1], in assay [2], in [3], in assay [4], in assay [5] and in [6]. In addition, the molecule was classed as inactive in assay [7], in [8] and in assay [9].

Consider `Cc1c(F)c(F)c(COC(=O)C2C(/C=C(\Cl)C(F)(F)F)C2(C)C)c(F)c1F` (stereo unspecified), for which the molecule was classed as inactive in assay [1], in assay [2], in assay [3], in [4], in assay [5] and in assay [6]. Besides, the molecule was called inactive in [7], in assay [8], in [10] and in assay [9].

Turning to `CCNc1nc(Cl)nc(NCC)n1`, the molecule was called inactive in [1], in assay [2], in [3], in [4], in assay [5] and in assay [6]. In addition, the molecule was called inactive in assay [7], in [8], in assay [10] and in [9].

Consider `N#Cc1cc(Br)c(O)c(Br)c1`, for which the molecule was classed as inactive in assay [1], in assay [2], in [3], in assay [4], in assay [5] and in assay [6]. Besides, the molecule was called inactive in [7], in assay [8] and in assay [10]. For the same molecule, the AC50 in [9] is 39.9 µM (active).

In the case of `O=C(Nc1ccccc1)Nc1ccnc(Cl)c1`, the result in [1], in assay [2], in [3], in assay [4], in assay [5] and in assay [6] was inactive. Further, the result in assay [7] and in [8] was inactive. In addition, in [9], the AC50 was 37 µM (active).

For the molecule `COc1nc(C)nc(NC(=O)NS(=O)(=O)c2ccccc2CCC(F)(F)F)n1`, the molecule was classed as inactive in assay [1], in assay [2], in assay [3], in assay [4], in [5] and in [6]. In addition, the call in assay [7], in assay [8], in assay [10] and in assay [9] was inactive.

For `CCCC1COC(Cn2cncn2)(c2ccc(Cl)cc2Cl)O1` (stereo unspecified), the outcome in [1], in assay [2], in assay [3], in [4], in assay [5] and in assay [6] was inactive. Moreover, the molecule was classed as inactive in assay [7], in [8] and in assay [9]. Moreover, the AC50 in [7] and in assay [9] was 50 µM (active) throughout.

Consider `CCOc1cc(Oc2ccc(C(F)(F)F)cc2Cl)ccc1[N+](=O)[O-]`, for which the result in [1], in assay [2], in assay [3], in assay [4], in [5] and in [6] was inactive. Also, the outcome in assay [7], in [8] and in assay [10] was inactive. In addition, the AC50 in assay [9] is 22 µM (active).

For `COc1nc(NC(C)C)nc(NC(C)C)n1`, the molecule was classed as inactive in assay [1], in assay [2], in assay [3], in assay [4], in assay [5] and in [6]. The call in assay [7], in assay [8], in assay [10] and in assay [9] was inactive.
